KCNQ2 inh: rat KCNQ2 potassium channel inhibitors, primary screen, cell-based, CHO-K1, FluxOR thallium flux, B-score; Potassium voltage-gated channel subfamily KQT member 2 (Rattus norvegicus), O88943; 20 min; active compounds read low; B-score at 10 µM; 310,000 compounds, 1.1% hits; AID 2156, 2009;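 active = fluorescence ratio B-score at most minus 3 library SDs, with starting brightness B-score within 2 library SDs, cut at about -5.5 in these data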
Target sequence (O88943 whole entry, looked up): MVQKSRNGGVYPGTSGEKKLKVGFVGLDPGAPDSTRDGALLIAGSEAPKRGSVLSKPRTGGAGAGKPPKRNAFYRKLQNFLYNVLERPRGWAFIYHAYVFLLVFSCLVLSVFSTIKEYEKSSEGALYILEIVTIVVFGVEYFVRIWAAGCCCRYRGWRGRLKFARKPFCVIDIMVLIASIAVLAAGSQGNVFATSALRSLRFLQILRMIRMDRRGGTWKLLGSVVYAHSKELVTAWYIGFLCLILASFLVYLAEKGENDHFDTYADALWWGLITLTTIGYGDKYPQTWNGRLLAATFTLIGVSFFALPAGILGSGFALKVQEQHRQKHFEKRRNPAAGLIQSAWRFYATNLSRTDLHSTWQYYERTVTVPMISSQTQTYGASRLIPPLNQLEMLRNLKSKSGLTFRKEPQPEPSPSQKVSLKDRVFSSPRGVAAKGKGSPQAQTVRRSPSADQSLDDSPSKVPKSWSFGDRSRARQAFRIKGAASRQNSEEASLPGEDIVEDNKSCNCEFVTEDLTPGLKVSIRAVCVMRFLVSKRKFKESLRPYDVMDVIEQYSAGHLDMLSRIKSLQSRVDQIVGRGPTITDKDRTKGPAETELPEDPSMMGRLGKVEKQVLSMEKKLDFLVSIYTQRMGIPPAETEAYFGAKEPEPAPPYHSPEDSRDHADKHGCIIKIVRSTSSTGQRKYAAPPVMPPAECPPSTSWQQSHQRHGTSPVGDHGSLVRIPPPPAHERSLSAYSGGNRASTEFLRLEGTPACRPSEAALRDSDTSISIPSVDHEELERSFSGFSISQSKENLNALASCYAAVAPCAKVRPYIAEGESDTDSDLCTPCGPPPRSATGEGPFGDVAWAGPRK
KCNQ2 pot: potentiators of rat KCNQ2 potassium channel. Potassium voltage-gated channel subfamily KQT member 2 (Rattus norvegicus), O88943. CHO-K1 KCNQ2, FluxOR thallium flux fluorescence; active compounds read high. B-score at 10 µM. 310,000 compounds, 0.54% hits;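 active = fluorescence ratio B-score at least 3 SD of library B-scores, with initial fluorescence B-score within 3 of them, cut at about 5.3 in these data; same plate scores as AID 2156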;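 also: B-score of peak minus minimum over baseline fluorescence ratio after K+ and Tl+ stimulus; positive B-score means potentiation of KCNQ2 with more thallium influx and brighter signal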
* marks the source's active call; other numbers are inactive results. The list is not random: actives were taken first. Their share in the collection is about 1.6%.

What do the screens show for `COc1ccc(CNC(=O)C2CCCN(Cc3nc(-c4cccc(C)c4)oc3C)C2)cc1` (centres undefined)?
KCNQ2 inh: -6.42*; KCNQ2 pot: -6.42

Results for Cc1ccc(C)n1-n1c(C)nc2sc3c(c2c1=O)CCCCC3 ?
KCNQ2 inh: inactive

What do the screens show for `CCc1cc2cc(C(=O)N3CCN(Cc4ccccc4)CC3)sc2s1`?
KCNQ2 inh: -5.76*; KCNQ2 pot: -5.76

Results for O=C(O)c1cccc(COc2cccc3ccccc23)c1 ?
KCNQ2 inh: inactive; KCNQ2 pot: 1.67

What do the screens show for `Cc1cc(Cl)c(S(=O)(=O)NC(C(=O)O)C(C)C)cc1OCC(=O)NC1CCCCC1` (centres undefined)?
KCNQ2 inh: inactive

Results for COc1ccc(-n2c(C)cc(/C=C3\SC(=S)N(Cc4ccco4)C3=O)c2C)cc1 ?
KCNQ2 inh: inactive

What do the screens show for `C/C(=N\NC(=O)c1cc(-c2ccc(C)s2)[nH]n1)c1ccco1`?
KCNQ2 inh: inactive; KCNQ2 pot: 0.69

What do the screens show for `CC1CCC(C(C)C)C(OC(=O)COC(=O)c2ccc(=O)[nH]c2)C1` (centres undefined)?
KCNQ2 inh: inactive; KCNQ2 pot: 2.38

Results for CCOC(=O)c1cnn(-c2nc(OCC)cc(OCC)n2)c1C ?
KCNQ2 inh: inactive

How did CCc1ccc(CN2CCC(n3nccc3NC(=O)c3ccccc3)CC2)o1 do in these assays?
KCNQ2 inh: inactive

Results for CCCCN(C)CC(O)Cn1cc(/C=C/C(=O)c2cccs2)c2ccccc21 (centres undefined) ?
KCNQ2 inh: inactive

How did Cc1ccc(CS(=O)(=O)c2ncc(Cl)c(C(=O)Nc3ccc(OC(F)F)cc3)n2)cc1 do in these assays?
KCNQ2 inh: inactive; KCNQ2 pot: 0.85

Results for Cc1ccc(N2C(=O)c3cccc4c(Oc5ccccc5[N+](=O)[O-])ccc(c34)C2=O)c(C)c1 ?
KCNQ2 inh: -6*; KCNQ2 pot: -6

What do the screens show for `O=C(Nc1ccc(C(O)(C(F)(F)F)C(F)(F)F)cc1)c1ccc(Cl)c([N+](=O)[O-])c1`?
KCNQ2 inh: -7*; KCNQ2 pot: -7

How did O=C(OCC(=O)c1c[nH]c2ccccc12)c1cccc(S(=O)(=O)N2CCCCCC2)c1 do in these assays?
KCNQ2 inh: inactive; KCNQ2 pot: 8.85*

Results for O=C(c1ccc2[nH]c(=O)c(=O)[nH]c2c1)N1CCN(c2ccccc2)CC1 ?
KCNQ2 inh: inactive

What do the screens show for `Cc1ccc(-c2ccc(/C=N/NC(=O)Cc3nnc(N)s3)o2)cc1Cl`?
KCNQ2 inh: inactive

How did Nc1cc(Cl)ccc1C(=O)OCC(=O)NC1CCCCC1 do in these assays?
KCNQ2 inh: inactive

What do the screens show for `COC(=O)c1ccc2c(=O)n(Cc3ccc(C(=O)NCCCN4CCC(C)CC4)cc3)c(=S)[nH]c2c1`?
KCNQ2 inh: inactive; KCNQ2 pot: 1.24

How did O=S(=O)(Nc1cc2nc3ccccc3nc2n1Cc1ccccc1)c1ccc(Cl)cc1 do in these assays?
KCNQ2 inh: inactive

What do the screens show for `CCOC(=O)c1c(NC(=O)/C=C\C(=O)O)sc(C)c1-c1ccccc1`?
KCNQ2 inh: inactive; KCNQ2 pot: 0.68

How did Cc1ccc(C)c(NC(=O)c2ccc(S(=O)(=O)N(C)CC3CCCO3)cc2)c1 (centres undefined) do in these assays?
KCNQ2 inh: inactive; KCNQ2 pot: 0.39

How did CC1=C(C(=O)Nc2ccccc2)C(c2ccco2)C(C#N)=C(SCc2ccccc2)N1 (centres undefined) do in these assays?
KCNQ2 inh: -6.52*; KCNQ2 pot: -6.52

How did CC(=O)N[C@H]1[C@H](OC2CCCCC2)O[C@H](COC(C)=O)[C@@H](OC(C)=O)[C@@H]1OC(C)=O do in these assays?
KCNQ2 inh: inactive; KCNQ2 pot: 1.37

What do the screens show for `COc1ccc(N=C2S/C(=C\c3ccc(Cl)c([N+](=O)[O-])c3)C(=O)N2CCN(C)C)cc1`?
KCNQ2 inh: -5.63*; KCNQ2 pot: -5.63

Results for COc1ccc(C(C)=O)cc1CSc1nnnn1-c1ccc(O)cc1 ?
KCNQ2 inh: inactive

What do the screens show for `Cc1cc(C)nc(SCC(=O)Nc2nc(-c3ccccc3)c(-c3ccccc3)o2)n1`?
KCNQ2 inh: inactive; KCNQ2 pot: 0.07

What do the screens show for `Cc1sc2ncnc(SCC(=O)NC(=O)c3cccn3C)c2c1C`?
KCNQ2 inh: inactive; KCNQ2 pot: 3.15

Results for COCc1ccc(C(=O)NC2CCCc3c2cnn3-c2ccc(C)c(C)c2)o1 (centres undefined) ?
KCNQ2 inh: inactive

Results for CCOC(=O)C1=C(C)C/C(=N\NC(=O)c2ccccc2O)CC1 ?
KCNQ2 inh: inactive; KCNQ2 pot: 0.96

What do the screens show for `C#Cc1ccc(CN2CCC(Oc3ccc(C(=O)NCc4ccccn4)cc3)CC2)cc1`?
KCNQ2 inh: inactive

How did Cc1cc(C)c2c(=O)n(CC(=O)NCCCN3CCOCC3)sc2n1 do in these assays?
KCNQ2 inh: inactive; KCNQ2 pot: 2.69

What do the screens show for `C=CCn1c(SCc2c(C)noc2C)nc2sc(C)c(C)c2c1=O`?
KCNQ2 inh: -6.52*; KCNQ2 pot: -6.52

Results for COc1cccc2sc3ccc(C#CC4(O)CCCCC4)cc3c(=O)c12 ?
KCNQ2 inh: -6.7*; KCNQ2 pot: -6.7

How did CC1CC(C)CN(c2ccc(C(=O)NCc3ccc4c(c3)OCO4)cc2[N+](=O)[O-])C1 (centres undefined) do in these assays?
KCNQ2 inh: inactive; KCNQ2 pot: 8.9*

How did O=c1c(NCCc2ccc(Cl)cc2)c(-c2ccccc2)c1=O do in these assays?
KCNQ2 inh: inactive; KCNQ2 pot: 0.69

What do the screens show for `CC1CCC(C(C)C)C(OC(=O)Cn2c(-c3ccc(Br)cc3)[n+](C)c3ccccc32)C1` (centres undefined)?
KCNQ2 inh: -5.59*; KCNQ2 pot: -5.59

What do the screens show for `c1ccc(-c2ccc3c(c2)c2c4n3CCN=C4CCC2)cc1`?
KCNQ2 inh: -7.54*; KCNQ2 pot: -7.54

How did O=[N+]([O-])c1ccccc1Sc1nccn1Cc1ccccc1 do in these assays?
KCNQ2 inh: -6.46*; KCNQ2 pot: -6.46

How did O=C1c2ccccc2C(=O)N1CCCCN(C(=O)c1cc([N+](=O)[O-])ccc1Cl)c1ccc(Cl)cc1 do in these assays?
KCNQ2 inh: inactive

What do the screens show for `COc1cc(C(=O)NC(=S)N(C)Cc2ccccc2)cc(OC)c1OC`?
KCNQ2 inh: inactive

What do the screens show for `CSc1ccccc1NC(=O)Nc1cccc(Cl)c1C`?
KCNQ2 inh: inactive; KCNQ2 pot: 0.05

Results for COc1cc(CNc2ccc(C(=O)O)cc2)cc(Br)c1OCC(=O)NC(C)(C)C ?
KCNQ2 inh: inactive

What do the screens show for `C/C(=C/CCC(C)C1CCC2(C)C3CCC4C(C)(C)C(=O)CCC4(C)C3=CCC12C)C(=O)O` (centres undefined)?
KCNQ2 inh: inactive; KCNQ2 pot: 1.57

Results for CCN(CC(=O)Nc1ccccc1C(F)(F)F)C(=O)c1oc2c(Cl)cccc2c1C ?
KCNQ2 inh: -6.81*; KCNQ2 pot: -6.81

How did COc1ccc(CN2CCC(C(=O)c3cccc(Cl)c3)CC2)cc1 do in these assays?
KCNQ2 inh: inactive; KCNQ2 pot: 0.01
